Experimental findings from the supplement of paper PMC13380429 are described below.

The subject of assay [1] is Vero E6 infected with SARS-CoV-2. The assay can be described thus: morphology score (similarity to uninfected cells); higher = more like uninfected cells. The note with it: 24 h.
For assay [2] the test system is unchanged. The assay can be described thus: SARS-CoV-2 infection rate relative to infected DMSO; higher = more infection, active = 60 or less. The note with it: 24 h.

`O=C(CBr)N1CC([N+](=O)[O-])([N+](=O)[O-])C1` (10 µM) showed a morphology score in assay [1] of 0.0284. Further, in assay [2], the SARS-CoV-2 infection rate was 116% (inactive).
For `CCN1C[C@]2(OC(=O)c3ccccc3NC(C)=O)CC[C@H](OC)[C@@]34[C@@H]2C[C@@H]([C@@H]13)[C@@]1(O)C[C@H](OC)[C@H]2C[C@@H]4[C@]1(O)[C@H]2OC` [lappaconite] (10 µM), in that order: 0.0794 and 118% (inactive).
For `O=C(O)c1cnn(-c2nc3cc(OC(F)(F)F)c(Cl)cc3[nH]2)c1` (10 µM), in that order: 0.316 and 88.5% (inactive).
The like results for `Nc1ccc(S(=O)(=O)Nc2ccnn2-c2ccccc2)cc1` [sulfaphenazole] (10 µM) were, in that order, 0.178 and 99.5% (inactive).
Turning to `COc1cc(OC)cc(C(=O)NNC(=O)Nc2cccc3ccccc23)c1` (10 µM), the morphology score in assay [1] stood at 0.0721. Further, the SARS-CoV-2 infection rate in assay [2] is 105% (inactive).
The like results for `CS(=O)(=O)c1cccc(CNc2nc(Nc3ccc4c(c3)CCC(=O)N4)ncc2C(F)(F)F)c1` (0.833333 µM) were, in that order, 0.138 and 114% (inactive).
The like results for `CNCC(O)c1ccc(OC(=O)C(C)(C)C)c(OC(=O)C(C)(C)C)c1` (stereo unspecified) [dipivefrine] (10 µM) were, in that order, 0.127 and 89.5% (inactive).
Regarding `O=C(O)COc1ccc(OCCNC[C@H](O)COc2ccccc2)cc1` (10 µM), the morphology score in assay [1] was -0.002. For the same compound, the SARS-CoV-2 infection rate in assay [2] was 104% (inactive).
For `CNC(=O)c1cccc(NC(=O)N2CCC(Oc3ccccc3Cl)CC2)c1` (10 µM), in that order: -0.102 and 114% (inactive).
The like results for `Cc1ccc(F)cc1C(=O)Nc1ccc(C(=O)N2Cc3cccn3Cc3ccccc32)c(Cl)c1` [lixivaptan] (10 µM) were, in that order, 0.0414 and 111% (inactive).
Consider `CCCCNc1cc(C(=O)O)cc(S(N)(=O)=O)c1Oc1ccccc1` [bumetanide] (10 µM), for which, in assay [1], the morphology score came to 0.0462. In assay [2], the SARS-CoV-2 infection rate was 102% (inactive).
`O=C(Nc1ccccc1)c1cc([N+](=O)[O-])ccc1Cl` (10 µM) came in with a morphology score in assay [1] of 0.103. The SARS-CoV-2 infection rate in assay [2] is 94.5% (inactive).
The like results for `CC(=O)O[C@@H]1CC[C@@]2(C)[C@@H](CC[C@]3(C)[C@@H]2C(=O)C=C2[C@@H]4[C@@H](C)[C@H](C)CC[C@]4(C)CC[C@]23C)[C@@]1(C)C(=O)O` [acetyl-11-keto-beta-boswellic-acid] (10 µM) were, in that order, 0.104 and 105% (inactive).
For `CN[C@H]1CC[C@@H](c2ccc(Cl)c(Cl)c2)c2ccccc21` (0.833333 µM), in that order: 0.143 and 89.5% (inactive).
The like results for `CN(C)C(=O)C(=O)c1cn(C)c2cc(Cl)c(C(=O)N3CCC(Cc4ccc(F)cc4)CC3)cc12` (10 µM) were, in that order, 0.323 and 82% (inactive).
On to `N#C[C@@H]1C[C@@H]2C[C@@H]2N1C(=O)[C@@H](N)C12CC3CC(CC(O)(C3)C1)C2` (10 µM), for which the morphology score in assay [1] is -0.0311. The SARS-CoV-2 infection rate in assay [2] was 105% (inactive).
The like results for `Cc1cc(SCc2sc(-c3ccc(C(F)(F)F)cc3)nc2C)ccc1OCC(=O)O` (10 µM) were, in that order, 0.0978 and 98.5% (inactive).
For `Nc1ccc2cc3ccc(N)cc3nc2c1` [proflavine-hemisulfate] (0.833333 µM), in that order: 0.26 and 80.5% (inactive).
For `NC(=O)c1cnccn1` [pyrazinamide] (10 µM), in that order: 0.0672 and 110% (inactive).
`CN1CC(=O)N=C1NC(=O)Nc1cccc(Cl)c1` [fenobam] (10 µM): the morphology score in assay [1] is -0.115. The SARS-CoV-2 infection rate in assay [2] is 107% (inactive).
The like results for `C#C[C@]1(O)C=C[C@H]2[C@@H]3CCC4=CC(=O)CC[C@@H]4[C@H]3CC[C@@]21CC` [gestodene] (10 µM) were, in that order, 0.149 and 107% (inactive).
In the case of `c1ccc(Oc2nc(NC3CCCCC3)c3[nH]cnc3n2)cc1` (0.833333 µM), the morphology score in assay [1] amounted to 0.191. In assay [2], the SARS-CoV-2 infection rate is 104% (inactive).
The like results for `Cc1cc(N2CCOCC2)ccc1Nc1nc(NC2CCCCC2)c2nc[nH]c2n1` (10 µM) were, in that order, -0.0587 and 90.5% (inactive).
In assay [1], `O=C(O)c1cn(-c2ccc(F)cc2)c2cc(N3CCNCC3)c(F)cc2c1=O` [sarafloxacin] (10 µM) yielded a morphology score of 0.213. Moreover, in assay [2], the SARS-CoV-2 infection rate was 93% (inactive).
The like results for `Oc1c(Cl)cc(Cl)cc1Sc1cc(Cl)cc(Cl)c1O` [bithionol] (10 µM) were, in that order, -0.096 and 106% (inactive).
Take `N[C@H](C(=O)O)[C@H](O)c1ccc(O)c(O)c1` [droxidopa] (10 µM): the morphology score in assay [1] was -0.0971. For the same compound, in assay [2], the SARS-CoV-2 infection rate is 122% (inactive).
For `O=C(Nc1cnn2ccc(N3CCC[C@@H]3c3cc(F)ccc3F)nc12)N1CC[C@H](O)C1` [larotrectinib] (10 µM), in that order: -0.124 and 122% (inactive).
The like results for `COC(=O)Nc1nc2cc(C(=O)c3ccc(F)cc3)ccc2[nH]1` [flubendazole] (10 µM) were, in that order, 0.13 and 98% (inactive).
